Records with an inconclusive call do not appear. The source made the active and inactive calls. The calls were made as follows, unless noted: active = hit-call score of the fitted dose curve at least 0.9, where 1 is the maximum; inconclusive = response in the unintended direction; inactive = score below 0.9.

The term AC50 denotes the concentration at which the activity in the assay is half-maximal.

The nature of assay [1]: Tanguay_ZF_120hpf_BRAI_legacy: (Legacy) Oregon State University Tanguay Lab 120 Hour Post-fertilization zebrafish Assay for Brain Malformation (AID 2283641). A digest of the protocol:
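Static exposure of staged wild-type embryos until 120 hpf, kept at 28C with light excluded and final DMSO of 0.64% (vol/vol). Presence or absence of brain malformation was noted under brightfield; mortality precluded scoring.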

Assay [2] is described as follows: Tanguay_ZF_120hpf_SOMI_legacy: (Legacy) Oregon State University Tanguay Lab 120 Hour Post-fertilization zebrafish Assay for Somite Malformation (AID 2283647). A digest of the protocol: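 Somitogenesis defects are recorded as binary calls in whole larvae at 120 hpf after continuous static chemical exposure starting at 6 hpf in dechorionated 5D embryos. DMSO serves as negative control and baseline.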

Assay [3] is described as follows: Tanguay_ZF_120hpf_PFIN_legacy: (Legacy) Oregon State University Tanguay Lab 120 Hour Post-fertilization zebrafish Assay for Pectoral Fin Malformation (AID 2283648).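 Also: each larva judged yes or no for fin defect by brightfield with dead larvae skipped.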 A digest of the protocol: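 Pectoral fin malformation was recorded as a binary endpoint at 120 hpf in wild-type Tropical 5D larvae, which had been dechorionated and exposed statically from 6 hpf at 28C in 0.64% DMSO. Dead embryos were excluded.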

Assay [4] in a line: Tanguay_ZF_120hpf_CFIN_legacy: (Legacy) Oregon State University Tanguay Lab 120 Hour Post-fertilization zebrafish Assay for Caudal Fin Malformation (AID 2283649). The gist of the method: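 Single dechorionated 5D wild-type embryos are dosed at 6 hpf (final DMSO 0.64%) and held statically at 28C. Caudal fin malformation is recorded as present or absent at 120 hpf under brightfield, excluding dead embryos.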

Assay [5] is described as follows: Tanguay_ZF_120hpf_PIG_legacy: (Legacy) Oregon State University Tanguay Lab 120 Hour Post-fertilization zebrafish Assay for Pigmentation Malformation (AID 2283650). The gist of the method: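 Pigment malformation recorded as a binary call at 120 hpf in zebrafish (Tropical 5D) exposed singly from 6 hpf after pronase dechorionation. Static, sealed, 28C exposure, 0.64% DMSO; mortality excludes scoring; positive-direction fit against DMSO.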

A short description of assay [6]: Tanguay_ZF_120hpf_SWIM_legacy: (Legacy) Oregon State University Tanguay Lab 120 Hour Post-fertilization zebrafish Assay for Swim Bladder Malformation (AID 2283654).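 Also: swim bladder malformation in each larva scored yes or no under brightfield.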 A digest of the protocol: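 Scoring is binary for swim bladder defects at 120 hpf, by brightfield inspection of zebrafish larvae. Embryos were exposed singly from 6 hpf after pronase dechorionation, at 28C with 0.64% DMSO; mortality excluded scoring.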

A short description of assay [7]: Tanguay_ZF_120hpf_TRUN_legacy: (Legacy) Oregon State University Tanguay Lab 120 Hour Post-fertilization zebrafish Assay for Truncated Body (AID 2283655). A digest of the protocol:
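Single dechorionated zebrafish embryos received test chemical from 6 hpf in 0.64% DMSO, kept at 28C. At 120 hpf, brightfield inspection noted any truncated body.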

Assay [8] is described as follows: Tanguay_ZF_120hpf_NC_legacy: (Legacy) Oregon State University Tanguay Lab 120 Hour Post-fertilization zebrafish Assay for Notochord and Tail Malformation (AID 2283656). A digest of the protocol:
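Binary notochord-distortion calls, made by brightfield inspection, form the read-out; activity is fitted in the positive direction against DMSO. Exposure ran statically from 6 to 120 hpf at 28C with 0.64% DMSO.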

A short description of assay [9]: Tanguay_ZF_120hpf_TR_legacy: (Legacy) Oregon State University Tanguay Lab 120 Hour Post-fertilization zebrafish Assay for Touch Response (AID 2283667). A digest of the protocol:
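Binary touch-response endpoint in larvae at 120 hpf after static waterborne exposure from embryo stage (28°C, 0.64% DMSO vehicle, 5 uM trimethyltin chloride as positive control); embryos dead at 24 or 120 hpf excluded; fitted as gain versus DMSO.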

A short description of assay [10]: CCTE_Padilla_ZF_144hpf_TERATOSCORE: (Legacy) CCTE's 144 Hour Post-fertilization zebrafish Assay Teratoscore, Padilla Lab (AID 2283679; active = hit-call score of the fitted dose curve at least 0.9, where 1 is the maximum; inactive = score below 0.9;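 as to AC50: zebrafish embryos with chorions exposed by immersion from 6-8 hpf to 5 dpf with daily renewal; teratogenicity score from eye scoring of death hatching and malformations at 144 hpf; higher score means more developmental defects relative to DMSO baseline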). The gist of the method: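 Larvae scored by eye at 144 hpf for death, hatching and malformations after a day in clean Hanks'. Before that, daily-renewed exposure at 80 uM (0.4% DMSO, 26C) from roughly 6-8 hpf through 5 dpf, 4 embryos per chemical.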

Read-out in assay [11]: kallikrein-3 (KLK3), KLK3 (gene 354)
In words: LTEA_HepaRG_KLK3: Life Technologies and Expression Analysis (LTEA) Assay for kallikrein-3 (KLK3) using HepaRG (AID 2283652; active = hit-call score of the fitted dose curve at least 0.9, where 1 is the maximum; inactive = score below 0.9). Particulars: mRNA level, 48 h; actives raise or lower the signal. The gist of the method: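 KLK3 transcript levels were measured by TaqMan qRT-PCR with normalisation to three housekeeping genes. HepaRG cultures received chemicals for 48 h at up to 100 uM (half-log, 8 points, 0.5% DMSO vehicle), fitted in both directions against DMSO.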

Read-out in assay [12]: solute carrier (SLC22A6), SLC22A6 (gene 9356)
In words: LTEA_HepaRG_SLC22A6: Life Technologies and Expression Analysis (LTEA) Assay for solute carrier (SLC22A6) using HepaRG (AID 2283653; active = hit-call score of the fitted dose curve at least 0.9, where 1 is the maximum; inactive = score below 0.9). The settings on record: mRNA level, 48 h; actives raise or lower the signal. A digest of the protocol: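 Gene-expression endpoint in HepaRG hepatic cells: duplicate 8-point concentration-response, highest 100 uM, 48 h treatment in serum-free medium with 0.5% DMSO. SLC22A6 expression measured by qRT-PCR, normalised to ACTB/GAPDH/POLR2A.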

Read-out in assay [13]: solute carrier (SLC10A1), SLC10A1 (gene 6554)
In words: LTEA_HepaRG_SLC10A1: Life Technologies and Expression Analysis (LTEA) Assay for solute carrier (SLC10A1) using HepaRG (AID 2283657; active = hit-call score of the fitted dose curve at least 0.9, where 1 is the maximum; inactive = score below 0.9). Particulars: mRNA level, 48 h; actives raise or lower the signal. A digest of the protocol: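 SLC10A1 transcript measured by TaqMan qRT-PCR, housekeeping-normalised, after 48 h chemical treatment of human HepaRG cells. Eight concentrations (half-log, max 100 uM, 0.5% DMSO vehicle) in duplicate; fitted bidirectionally against DMSO baseline.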

Read-out in assay [14]: matrix metalloproteinase-1 (MMP1), MMP1 (gene 4312)
In words: LTEA_HepaRG_MMP1: Life Technologies and Expression Analysis (LTEA) Assay for matrix metalloproteinase-1 (MMP1) using HepaRG (AID 2283658; active = hit-call score of the fitted dose curve at least 0.9, where 1 is the maximum; inactive = score below 0.9). Particulars: mRNA level, 48 h; actives raise or lower the signal. The gist of the method:
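In this screen, human liver HepaRG cultures receive each chemical in duplicate for 48 h (top 100 uM, 0.5% DMSO). MMP1 expression is then quantified by TaqMan qRT-PCR with ACTB/GAPDH/POLR2A normalization.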

Read-out in assay [15]: Cytochrome P450 (CYP24A1_1), CYP24A1 (gene 1591)
Nature of the assay: LTEA_HepaRG_CYP24A1_1: Life Technologies and Expression Analysis (LTEA) Assay for Cytochrome P450 (CYP24A1_1) using HepaRG (AID 2283671; active = hit-call score of the fitted dose curve at least 0.9, where 1 is the maximum; inactive = score below 0.9). The settings on record: mRNA level, 48 h; actives raise or lower the signal. The gist of the method:
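Differentiated human HepaRG cells were exposed in duplicate for 48 h in serum-free induction medium to eight concentrations (top 100 uM, half-log steps, 0.5% DMSO). CYP24A1 mRNA was quantified by TaqMan qRT-PCR, normalized to ACTB, GAPDH and POLR2A, and fitted bidirectionally versus DMSO.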

Assay [16] in a line: Tanguay_ZF_120hpf_CIRC_legacy: (Legacy) Oregon State University Tanguay Lab 120 Hour Post-fertilization zebrafish Assay for Circulatory Malformation (AID 2283651). A digest of the protocol:
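Static exposure, 6–120 hpf, 28C, sealed and dark; one dechorionated 5D embryo/well; DMSO 0.64% v/v final. Binary circulation endpoint by brightfield; dead embryos not scored.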

The test system of assay [17] is Thyroperoxidase (TPO), gene 54314. Nature of the assay: CCTE_Simmons_AUR_rTPO: CCTE's Amplex UltraRed Assay for Thyroperoxidase (TPO) Inhibition, Simmons Lab (AID 2283662).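 Also: potency for loss of signal meaning inhibition of peroxidase activity.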 The gist of the method:
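Rat thyroid microsomes (5 ug protein) were incubated with test compound (8 concentrations, 5 nM–87.5 uM final, 0.5% DMSO), 25 uM Amplex UltraRed and 300 uM H2O2 in 200 mM phosphate buffer for 30 min at 37C in the dark; fluorescence read at 544/590 nm.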

Assay [18] can be described thus: CCTE_Simmons_CellTiterGLO_HEK293T: Viability Assessment in CCTE's Assays for Thyroperoxidase (TPO) Inhibition, Simmons Lab (AID 2283665).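 As to AC50: cells exposed to compound for 24 h before readout; actives reduce ATP signal below DMSO vehicle meaning cytotoxicity.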 A digest of the protocol:
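Luminescent ATP readout (CellTiter-Glo, 20 min at room temperature) after 24 hr exposure of HEK293T cells to 5 nM–87.5 uM final compound; signal loss relative to DMSO vehicle indicated cytotoxicity; dichlone titrated as positive control.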
Background: ATP-based viability assays read luminescence as a measure of living cells.

Assay [19] is described as follows: STM_H9_CystineISnorm_perc: Stemina devTOX quickPredict H9 human embryonic stem cell (hESC)-based Assay for Cystine (CYSS) Metabolite Biomarker, Normalized (AID 2283713; active = hit-call score of the fitted dose curve at least 0.9, where 1 is the maximum; inactive = score below 0.9). The gist of the method:
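UPLC-HRMS read-out: endogenous cystine peak area in spent medium, normalized to isotope-labeled internal standard and to median of 0.1% DMSO controls. Pluripotent H9 cells, 72h exposure, daily medium/compound replenishment; medium from last 24h sampled.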

A short description of assay [20]: STM_H9_OrnCyssISnorm_ratio: Stemina devTOX quickPredict H9 human embryonic stem cell (hESC)-based Assay for Ornithine (ORN):Cystine (CYSS) Ratio (AID 2283714). A digest of the protocol: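 Ratio of internal-standard-normalized ornithine to cystine, measured by UPLC-HRMS in spent media from the last 24 h. H9 cells kept pluripotent, dosed 72 h with daily media and compound renewal; DMSO 0.1% serves as baseline.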

On to `O=C(OCCCCCOC(=O)c1ccccc1)c1ccccc1`, for which the call in assay [1], in assay [2], in assay [3], in [4], in assay [5] and in [6] was inactive. Also, the result in assay [7], in assay [8], in assay [9] and in [10] was inactive.

On to `CCCCCCCCCCC`, for which the result in assay [1], in assay [2], in assay [3], in assay [4], in [5] and in [11] was inactive. Also, the result in [12], in assay [6], in [7], in [8], in [13] and in assay [14] was inactive. The outcome in [15] was inactive.

As to `CCCCC(CC)COC(=O)CC(C(=O)OCC(CC)CCCC)S(=O)(=O)O` (stereo not given), the molecule was called inactive in [1], in [2], in assay [3], in assay [4], in assay [5] and in [16]. Moreover, the result in assay [6], in assay [7], in assay [8], in assay [19] and in assay [20] was inactive. For the same molecule, the AC50 was 43.8 µM (active) in assay [17] and 15.8 µM (active) in assay [18].

For the molecule `Cc1ccccc1Cl`, the molecule was called inactive in assay [1], in [2], in [3], in [4], in assay [5] and in [16]. In addition, the molecule was called inactive in assay [7] and in assay [8].

With `FC(F)(F)C(F)(F)C(F)(F)C(F)(F)C(F)(F)C(F)(F)CCI`, the call in [1], in assay [2], in assay [3], in assay [4], in assay [6] and in assay [7] was inactive. In addition, the half-maximal activity concentration (AC50) in [10] is 31.3 µM (active).

Turning to `Cc1cccc(C)c1O`, the outcome in assay [1], in assay [3], in [5], in [16], in assay [7] and in assay [8] was inactive. Also, the call in [18] and in assay [9] was inactive. In addition, the concentration at half-maximal activity (AC50) in assay [17] is 23.4 µM (active).

Take `Cc1ccc2ncccc2c1`: the molecule was classed as inactive in assay [1], in [2], in assay [3], in assay [4], in [5] and in assay [7]. Moreover, the outcome in [8] was inactive.

In the case of `O=C(O)Cc1ccccc1Nc1c(Cl)cccc1Cl`, the molecule was called inactive in [1], in assay [2], in [3], in [4], in assay [5] and in assay [16]. Besides, the outcome in assay [7], in assay [8], in assay [9], in assay [19] and in [20] was inactive. Besides, the AC50 in [10] is 4.79 µM (active).

For the molecule `CNCc1cc(F)ccc1Oc1ccc(Cl)c(Cl)c1`, the result in assay [1], in [3], in assay [4], in assay [5], in [6] and in assay [8] was inactive. Further, the concentration at half-maximal activity (AC50) in [10] was 15.7 µM (active).

Turning to `Cc1nc(C)nc(N2C[C@@H](C)N(c3ccnc([C@@H](C)O)n3)[C@@H](C)C2)n1`, the outcome in [1], in assay [2], in [3], in assay [4], in assay [5] and in [7] was inactive. The molecule was classed as inactive in assay [8] and in [9]. For the same molecule, in assay [10], the AC50 is 30.3 µM (active).

These data come from PubChem BioAssay (EPA / NIEHS).
